Pf growth 96h: Primary qHTS for delayed death inhibitors of the malarial parasite plastid, 96 hour incubation | P. falciparum luciferase reporter growth, 96 h | Potency, µM (titrated, usually from 28.7 µM), most hits filed as inhibitors | hit rate 6.9% among 320,000 | AID 504834, 2011
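Luminescence readout: decreased luciferase signal marks inhibited growth of reporter-expressing P. falciparum in infected red cells (2% hematocrit, 0.05% parasitemia final), exposed to compound two generations (96 h, 37 C, 5% CO2).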
HCV inhibitor: qHTS Assay for Inhibitors of Hepatitis C Virus (HCV). AID 651820, 2012. Potency, µM (highest dose often 41.8 µM), usual class: inhibitors. hit rate 3.4% among 340,000. Huh7.5.1 HCVcc-Cre infection, luciferase reporter, 44 h
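Compounds are dispensed onto cells plated 4 h earlier at 1,000 per well, with HCVcc-Cre virus (about 0.5 moi) added next. Following 44 h of culture, luminescent signal is measured for 15 sec after 15 min with substrate at room temperature.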
HCMV antiviral: qHTS Assay for inhibitors of the human cytomegalovirus (HCMV); AID 1259415, 2018; hit rate 4.5% among 410,000; activity change, negative = inhibition, % at 57.5 µM; HFF cells, HCMV-luciferase reporter, 72 h; stronger effect = lower value; in the data active means activity change below about -60%; inconclusive means no clear call, values can overlap the other calls; inactive means above about -39%
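Steps: HFFs plated, 16 h 37C; compounds added; HCMV-luciferase added to MOI 1 PFU/cell; 72 h 37C; OneGlo reagent, 5 min room temperature; luminescence read, normalized to controls.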
Pf growth 48h: Primary qHTS for delayed death inhibitors of the malarial parasite plastid, 48 hour incubation; P. falciparum luciferase growth in erythrocytes, 48 h; Potency, µM (doses to about 28.7 µM), most hits filed as inhibitors; hit rate 5.9% among 310,000
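Cell-based growth assay: transgenic P. falciparum expressing firefly luciferase, cultured in red cells within RPMI 1640 containing 0.5% w/v Albumax, 24 mM bicarbonate and gentamycin. A drop in luciferase activity indicates inhibition.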
Large screens that a line does not name were inactive; ! = not confirmed by another sample. Only some compounds are listed: those with a hit (about 13% of all), similar ones and a draw of the others. Unless noted, the call rests on the fitted dose curve; in most records, active means well fitted inhibition curve with a large enough effect; inconclusive means small, poorly fitted or top-dose-only effect, or another doubt; inactive means no such curve, though single readings can be large or run the other way.

O=C(Nc1ccc(F)cc1)Nc1nnc(Cc2ccccc2)s1	Pf growth 96h 4.7µM, Pf growth 48h inconclusive
CCn1c(C)nc([N+](=O)[O-])c1Sc1ccc(F)cc1	Pf growth 96h 10µM, Pf growth 48h inconclusive
CN(Cc1ccccc1)c1nc(N)c([N+](=O)[O-])c(Nc2cccc(F)c2)n1	Pf growth 96h inconclusive, HCV inhibitor 11µM (no result: Pf growth 48h)
CCN(C(=O)c1ccc(C(C)(C)C)cc1)c1nnc(Cn2nnc3ccccc32)s1	HCV inhibitor 1µM, HCMV antiviral -65, Pf growth 48h 10µM
Cn1c(SCC(=O)N/N=C/c2ccc([N+](=O)[O-])s2)nnc1-c1ccc(Cl)cc1	Pf growth 96h 5.2µM, HCV inhibitor inconclusive, Pf growth 48h 10µM
O=C(COc1nncc2ccccc12)Nc1c(F)c(F)c(F)c(F)c1F	none
CCOc1ccc(Cn2c(CNS(=O)(=O)c3cccs3)nc3cccnc32)cc1	none (no result: Pf growth 96h, HCV inhibitor, Pf growth 48h)
CC1CCCCN1CCNC(=O)c1ccc2c(c1)N(Cc1ccccc1F)C(=O)c1ccccc1S2=O (centres undefined)	Pf growth 96h 5.86µM, HCV inhibitor inconclusive, HCMV antiviral inconclusive, Pf growth 48h inconclusive
COc1cc2c(cc1OC)C(COc1cc(C)cc(C)c1)N(C(=O)C(C)(C)C)CC2 (centres undefined)	none (no result: Pf growth 96h, HCV inhibitor, Pf growth 48h)
O=C(Cn1c(=O)n(-c2ccccc2Cl)c(=O)c2sc3ccccc3c21)NC1CCCC1	none (no result: Pf growth 96h, HCV inhibitor, Pf growth 48h)
CCn1cc(/C=N\NC(=O)c2ccc3c(c2)c(C)c(C)n3Cc2ccccc2)c(C)n1	Pf growth 96h 10µM, HCMV antiviral inconclusive (no result: Pf growth 48h)
CCOC(=O)c1cn(-c2ccccc2)nc1-c1cccnc1	Pf growth 96h inconclusive, HCV inhibitor 10µM
Cc1ccc(C(=O)NNC(=O)Cn2nnc3ccccc32)cc1	none
CC1CN(Cc2csc(-c3ccc(Cl)cc3)n2)CC(C)O1 (centres undefined)	HCV inhibitor 11µM, HCMV antiviral inconclusive
Cc1ccc(Nc2c(-c3ccncc3)nc3ccc(C)cn23)cc1	none (no result: Pf growth 96h, HCV inhibitor, Pf growth 48h)
CCOc1ccc(OCC)c(NC(=O)CN2CCN(c3cccc(C)c3)CC2)c1	HCV inhibitor inconclusive, Pf growth 48h 13µM
COC(=O)c1cc2occc2n1CC(=O)Nc1cccc(SC)c1	none (no result: Pf growth 96h, HCV inhibitor, Pf growth 48h)
CCOC(=O)c1cc(-c2ccccc2)n(CCC(=O)Nc2ccc(Cl)c(C(F)(F)F)c2)c1C	none (no result: Pf growth 96h, HCV inhibitor, Pf growth 48h)
CCSc1nc(NCCN(C)C)c2c3c(sc2n1)COC(C)(CC)C3 (centres undefined)	Pf growth 96h 12µM, Pf growth 48h 3.3µM
COc1cccc(C(O)c2ncc(-c3ccc(C(F)(F)F)cc3)[nH]2)c1 (centres undefined)	none (no result: Pf growth 96h, HCV inhibitor, Pf growth 48h)
O=C(O)c1ccc(S(=O)(=O)N[C@H](Cc2ccc(C(F)(F)F)cc2)C(=O)O)cc1	none (no result: HCV inhibitor, HCMV antiviral)
CC(=O)NCCNC(=O)Cn1nnc(-c2ccccc2)c1COc1ccc2ccccc2c1	none (no result: Pf growth 96h, HCV inhibitor, Pf growth 48h)
O=c1c(NCc2cccs2)nccn1-c1ccc(F)cc1	none (no result: Pf growth 96h, HCV inhibitor, Pf growth 48h)
O=C(NCc1ccc(Cl)cc1)C1CCN(S(=O)(=O)Cc2ccccc2)CC1	none (no result: Pf growth 96h, HCV inhibitor, Pf growth 48h)
O=C(COC(=O)c1cc([N+](=O)[O-])ccc1Cl)NC1CCCC1	none
Cc1ccc(C(=O)Nc2onc3c2CCCC3)cc1	HCMV antiviral -75 (no result: Pf growth 96h, HCV inhibitor, Pf growth 48h)
CCCN1CCC(=NNc2ccc(S(=O)(=O)N3CCOCC3)cc2[N+](=O)[O-])CC1	Pf growth 96h inconclusive, HCV inhibitor inconclusive, HCMV antiviral -73
CCOC(=O)C1CCN(C(=O)C(C)N(c2ccc(Oc3ccccc3)cc2)S(C)(=O)=O)CC1 (centres undefined)	Pf growth 96h inconclusive, HCV inhibitor 10µM, Pf growth 48h inconclusive
CC(C)Oc1ccc(-c2nc3c(C#N)c[nH]n3c2NC2CCCCC2)cc1	none (no result: Pf growth 96h, HCV inhibitor, Pf growth 48h)
Cc1ccc(C)c(CN2C(=O)C(=O)c3ccccc32)c1	none (no result: Pf growth 96h, HCV inhibitor, Pf growth 48h)
COC(=O)NC1CSCC1OC(=O)CCN1C(=O)c2ccccc2C1=O (centres undefined)	HCV inhibitor inconclusive (no result: Pf growth 96h)
CC(C)(C)n1cnc2cc(NC(=O)c3ccc(Cl)cc3)ccc21	HCV inhibitor inconclusive
CCC(=O)NNc1ncnc2c1cnn2-c1ccc(C)c(Cl)c1	none (no result: Pf growth 96h, HCV inhibitor, Pf growth 48h)
Cc1ccc(CN2CCC(c3cc(-c4ccc(Cl)cc4)n[nH]3)CC2)cc1	Pf growth 96h inconclusive, HCV inhibitor 13µM, HCMV antiviral -99, Pf growth 48h inconclusive
CCc1ccc(S(=O)(=O)Nc2cccc(-c3ccc(N4CCCCC4)nn3)c2)s1	none (no result: Pf growth 96h, HCV inhibitor, Pf growth 48h)
CCCNC(=O)NC(=O)CN1C(=O)NC(C)(c2ccc(C)cc2)C1=O (centres undefined)	Pf growth 96h 13µM
COc1ccc(NC(=O)c2c(Nc3ccccc3)sc(C(=O)c3ccc(F)cc3)c2N)cc1	HCV inhibitor 6.3µM, HCMV antiviral -83, Pf growth 48h inconclusive (no result: Pf growth 96h)
CCOc1ccc(S(=O)(=O)Nc2ccc(C(=O)NCC3(N4CCCCC4)CCCCC3)cc2)cc1	Pf growth 96h 1.2µM, HCV inhibitor inconclusive, Pf growth 48h 3.3µM
CC(C)N1CCC(=NNc2ccc(S(=O)(=O)N3CCOCC3)cc2[N+](=O)[O-])CC1	HCMV antiviral inconclusive
COc1ccc(N2CCN(c3nc4c(c(=O)[nH]c(=O)n4C)n3Cc3cccc(C)c3)CC2)cc1	HCV inhibitor inconclusive, HCMV antiviral inconclusive, Pf growth 48h 10µM
Cc1c(Cl)cccc1NC(=O)CSc1nnc(CCNC(=O)OC(C)(C)C)o1	Pf growth 96h 10µM, HCMV antiviral inconclusive
CC1(C)N=C(N)N=C(N)N1c1ccccc1	Pf growth 96h 0.74µM, HCV inhibitor inconclusive (no result: Pf growth 48h)
N#C/C(=C/c1ccc(CNC(=O)C(=O)Nc2cc(Cl)cc(Cl)c2)o1)C(=O)NCc1cccnc1	none
CCOC(=O)c1c(-c2ccc(F)cc2)csc1NC(=O)C1CCCO1 (centres undefined)	HCMV antiviral -60
Cc1ccc(NC(NC(=O)c2cccnc2)C(Cl)(Cl)Cl)cc1 (centres undefined)	Pf growth 96h 13µM
C/C(=N\NC(=O)c1ccc(Cn2cc(Br)cn2)o1)c1ccc(NC(=O)c2ccoc2C)cc1	Pf growth 96h inconclusive, HCV inhibitor 7.1µM, Pf growth 48h inconclusive
CCC(=O)NC(c1cc(Cl)c2cccnc2c1O)C(C)C (centres undefined)	Pf growth 96h 13µM, HCMV antiviral -96, Pf growth 48h 2.9µM (no result: HCV inhibitor)
O=C(NC1CCCCCC1)c1c2c(nc3ccccc13)CCN(Cc1ccccc1)C2	HCV inhibitor inconclusive
COc1ccc(OC)c(NC(=O)C2CCN(S(=O)(=O)c3c(C)noc3/C=C/c3ccc(C)cc3)CC2)c1	none (no result: Pf growth 96h, HCV inhibitor, Pf growth 48h)
CCOC(=O)[C@H]1[C@H]2COc3cc(OC)ccc3[C@@H]2N2C(=O)c3cc(OC)ccc3NC(=O)[C@@]12C	Pf growth 96h 6.6µM, HCV inhibitor inconclusive, Pf growth 48h 1.3µM
O=C(N/N=C/c1c(O)ccc2ccccc12)Nc1ccccc1	HCV inhibitor inconclusive (no result: Pf growth 96h, Pf growth 48h)

Screening data deposited in PubChem BioAssay by National Center for Advancing Translational Sciences (NCATS).
